Hits are enriched below; roughly 2.9% of the tested compounds scored in any of these assays.
IP6K1 inh: inhibitors of human IP6K1 | activity change, % (series mostly up to about 58 µM) | 140,000 compounds, 0.81% hits | AID 1645851 | IP6K1 kinase, ADP-Glo luminescence, 2 h; stronger effect = lower value; in the data active = activity change below about -25%; also: % is scaled to controls: 0 for no effect and ±100 for the full control effect
Target sequence (Q92551 whole entry, looked up): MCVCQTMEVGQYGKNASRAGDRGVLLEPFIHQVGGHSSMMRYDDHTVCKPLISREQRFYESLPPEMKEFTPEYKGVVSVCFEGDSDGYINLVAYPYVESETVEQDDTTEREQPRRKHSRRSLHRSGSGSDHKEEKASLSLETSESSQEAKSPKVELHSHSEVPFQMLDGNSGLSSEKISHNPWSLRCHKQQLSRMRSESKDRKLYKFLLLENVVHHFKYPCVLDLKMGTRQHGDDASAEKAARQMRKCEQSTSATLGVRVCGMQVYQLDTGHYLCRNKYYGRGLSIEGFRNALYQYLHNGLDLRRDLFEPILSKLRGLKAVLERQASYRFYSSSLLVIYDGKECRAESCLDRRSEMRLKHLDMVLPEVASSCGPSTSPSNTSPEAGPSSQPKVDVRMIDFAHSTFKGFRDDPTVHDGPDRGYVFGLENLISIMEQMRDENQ
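ADP-Glo luminescence measures ADP made by human IP6K1 during a 2 h RT reaction with ATP/IP6 (mix at 1.3 mM/130 uM); top library doses 57.5 and 19.1 uM final.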
HEK293 viab: reduces viability of HEK-293 SNCA reporter cells; AID 1671193; HEK-293-SNCA-luc viability, GF-AFC fluorescence, 24 h; Potency, µM (highest dose often 57.1 µM), inactives show at the top dose activity change, negative = cytotoxicity, usual class: cytotoxic; 150,000 compounds, 0.12% hits;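 also: potency is read from the fitted curve at half-maximal effect; 0% = DMSO-treated cells and -100% = medium-only wells without cells; nearly all actives have a fitted effect of over 30% in size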
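HEK-293-SNCA-luc cells (1500/well) plated 24 h, then exposed 24 h to a dilution series; GF-AFC added 30 min at 37C, fluorescence 405/540 nm; normalised to medium-only and DMSO wells, Hill fit.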
KDM5B inhibitor: blocks human KDM5B histone demethylase activity; KDM5B demethylase, FDH-coupled NADH fluorescence (FDH is formaldehyde dehydrogenase); Potency, µM (titrated, usually from 57.7 µM), hits mostly inhibitors; 220,000 compounds, 2.6% hits; AID 1347165; also: potency is read from the fitted curve at half-maximal effect; 0% is about no effect; nearly all actives have a fitted effect of over 70% in size
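Here, H3K4me3 peptide (12.5 µM in substrate mix) is demethylated by KDM5BΔAP, 200 nM final, after 10 min compound exposure. Formaldehyde product is coupled through FDH (0.25 U/mL in mix) to NADH fluorescence; 30-min ΔRFU feeds dose-response curves.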
SNCA expr inhib: SNCA gene expression inhibition. HEK-293 SNCA-luciferase knock-in, luminescence, 24 h. Potency, µM (top dose mostly 57.2 µM), without a hit: at the top dose activity change, negative = inhibition, hits mostly inhibitors. 140,000 compounds, 0.17% hits. AID 1671194;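 also: potency is read from the fitted curve at half-maximal effect; plate controls were DMSO cells for no effect and cell-free wells for full effect; nearly all actives have a fitted effect of over 45% in size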
The depositor's hits bear a star; [ ] = another dose, or the depositor's remark. Unless noted, calls follow the shape of the dose curve; as a rule, active = well fitted curve in the direction sought with a large enough effect; inconclusive = small, poorly fitted or top-dose-only effect, or another doubt; inactive = no such curve, though single readings can be large; an effect the other way counts as inactive or inconclusive.

How did O=C(NCc1ccc(N2CCOCC2)cc1)c1cc2c(s1)CN(C1CC1)C2 do in these assays?
IP6K1 inh: 13; HEK293 viab: 1%; KDM5B inhibitor: 11µM*; SNCA expr inhib: 46%

Results for CC(C)c1ccc(CNC(=O)c2noc(-c3ccc4c(c3)OCO4)n2)cc1 ?
IP6K1 inh: -7; HEK293 viab: 19%; KDM5B inhibitor: 25µM*; SNCA expr inhib: 97%

What do the screens show for `COc1ccc(-c2ccc(C(=O)N3CCN([S+](=O)([O-])c4cccc(C(F)(F)F)c4)CC3)cc2)nn1`?
IP6K1 inh: -7

Results for Cc1n[nH]c(C)c1C(N)C(=O)N1CCN(c2ccc3nccn3n2)CC1 (centres undefined) ?
IP6K1 inh: -4; HEK293 viab: 12%; KDM5B inhibitor: 28µM*; SNCA expr inhib: -15%

What do the screens show for `COc1cccc(-c2ccc(C(=O)N3CCC(NC(=O)c4ccc(F)cc4)CC3)cc2)c1`?
IP6K1 inh: -6; HEK293 viab: -9%[12.5 µM]; SNCA expr inhib: 3%

Results for O=C(Nc1ccc(Cl)cc1)c1nc2c(o1)CCN(Cc1cccc(O)c1)CC2 ?
IP6K1 inh: -9; HEK293 viab: inconclusive; KDM5B inhibitor: 32µM*; SNCA expr inhib: -22%[87.6 µM]

What do the screens show for `COc1cc(C)c2c(c1C)C[C@H](C(C)C(=O)NCc1ccco1)CC2` (some centres undefined)?
IP6K1 inh: 14; HEK293 viab: -5%[87.6 µM]; KDM5B inhibitor: 35µM*; SNCA expr inhib: -8%[87.6 µM]

How did COc1ccccc1-c1nc(C(=O)NCc2cccnc2)n2ccncc12 do in these assays?
IP6K1 inh: -9; HEK293 viab: 6%; KDM5B inhibitor: 79µM*; SNCA expr inhib: 53%

How did Cn1c(CNC(=O)c2cc3c(s2)CN(C2CC2)C3)nc2ccccc21 do in these assays?
IP6K1 inh: 9; HEK293 viab: 5%; KDM5B inhibitor: 13µM*; SNCA expr inhib: 13%

What do the screens show for `CCOc1ccc(CN2CC(Oc3ccccc3C(=O)NCc3ccccc3)C2)cc1`?
IP6K1 inh: -13; HEK293 viab: -12%; SNCA expr inhib: 8%

How did Cc1nn(-c2ccccc2)c2c1C(C)N(CC1CN(Cc3ccc(C(F)(F)F)cc3)C1)C2=O (centres undefined) do in these assays?
IP6K1 inh: 10

Results for Cn1nc(C2CCNC2)c2c(C(=O)NCc3cccs3)cc(C3CC3)nc21 (centres undefined) ?
IP6K1 inh: -9; HEK293 viab: -6%; KDM5B inhibitor: inconclusive; SNCA expr inhib: 3%

Results for COc1ccc(-c2ccnc(-c3nnc(C)n3Cc3ccccc3)c2)cc1OC ?
IP6K1 inh: -6; HEK293 viab: -16%[87.6 µM]; KDM5B inhibitor: 35µM*; SNCA expr inhib: 32%[87.6 µM]

How did CCOC(=O)[C@@H]1CN(C(=O)C2CCCC2)[C@H]2c3cccc(C)c3O[C@@H]12 do in these assays?
IP6K1 inh: 25

What do the screens show for `Cc1cn2nc(C(=O)NCc3ccc(F)cc3)cc2c(N(C)Cc2ccccc2)n1`?
IP6K1 inh: 11; HEK293 viab: -20%; KDM5B inhibitor: 25µM*; SNCA expr inhib: -20%

Results for CC(=O)Nc1ccc(S(=O)(=O)N[C@H]2CO[C@H]3[C@@H]2OC[C@@H]3Nc2nccc(-c3ccco3)n2)cc1 ?
IP6K1 inh: 17; HEK293 viab: -19%; KDM5B inhibitor: 22µM*; SNCA expr inhib: -20%

Results for COCC(=O)N1CCN(c2nc3ncccc3o2)CC1 ?
IP6K1 inh: -4; HEK293 viab: -3%[87.6 µM]; KDM5B inhibitor: 32µM*; SNCA expr inhib: 1%[87.6 µM]

How did COC(=O)CNC(=O)C1CCCCN1Cc1ccc(-c2cc(F)ccc2OC)cc1 (centres undefined) do in these assays?
IP6K1 inh: 19

How did O=S(=O)(Cc1cccc(F)c1)c1ccc2ccccc2c1 do in these assays?
KDM5B inhibitor: inactive

How did O=C1CCN(CC(O)COc2ccccc2)c2ccc(F)cc2CN1C1CCCC1 (centres undefined) do in these assays?
IP6K1 inh: 8

How did CC(C)Oc1cccc2c1c(NC(=O)c1cccnn1)nn2Cc1ccccc1 do in these assays?
IP6K1 inh: 12; HEK293 viab: -6%; KDM5B inhibitor: inactive; SNCA expr inhib: -2%

What do the screens show for `C=CCCC(CN1CCCOCC1)Oc1ccc(C#N)cn1` (centres undefined)?
IP6K1 inh: 17; HEK293 viab: 0%; KDM5B inhibitor: inactive; SNCA expr inhib: -23%

How did CC(=O)Oc1c(-c2ccc(NC(=O)c3ccco3)cc2)c(C2CC2)nn1-c1cccc(C)c1 do in these assays?
IP6K1 inh: -12; HEK293 viab: 3%; KDM5B inhibitor: 32µM*; SNCA expr inhib: 29%

How did Cc1ccccc1Nc1nc(C(=O)NCc2ccccc2)cs1 do in these assays?
KDM5B inhibitor: inactive

Results for Cc1ccc2c(C(=O)NCCN3CCCCC3)cc(NC(=O)C(C)C)cc2n1 ?
IP6K1 inh: 16; HEK293 viab: 1%; KDM5B inhibitor: 22µM*; SNCA expr inhib: 10%

How did CC(C)NC(=O)C1CCc2nnc(CNC(=O)c3ccccc3)n21 (centres undefined) do in these assays?
IP6K1 inh: 12; HEK293 viab: -1%; KDM5B inhibitor: inactive; SNCA expr inhib: 9%

What do the screens show for `NCCCN1C(=O)CC[C@H]2CN(C(=O)c3cnn4ccccc34)CC[C@H]21`?
IP6K1 inh: 9; HEK293 viab: -16%; KDM5B inhibitor: 22µM*; SNCA expr inhib: inconclusive

Results for CN(CC(=O)N1CCn2nc(Cc3ccccc3)cc2C1)Cc1ccncc1 ?
IP6K1 inh: 21; HEK293 viab: -9%; KDM5B inhibitor: 14µM*; SNCA expr inhib: 2%

How did O=C(c1nc(-c2ccc(Cl)cc2Cl)c2cnccn12)N1CCN(c2ncccn2)CC1 do in these assays?
IP6K1 inh: -13; HEK293 viab: -1%; KDM5B inhibitor: inconclusive; SNCA expr inhib: -6%

How did COCC(=O)Nc1ccc(-c2c(-c3cccc(OC)c3)nn(-c3ccccc3)c2OC(C)=O)cc1 do in these assays?
IP6K1 inh: 15; HEK293 viab: -16%; KDM5B inhibitor: 28µM*; SNCA expr inhib: -12%

Results for Cn1ccc2c(C(=O)NCCc3cnc[nH]3)nc(-c3cnn(Cc4ccccc4)c3)cc21 ?
IP6K1 inh: -6; HEK293 viab: -8%[87.6 µM]; KDM5B inhibitor: 32µM*; SNCA expr inhib: -15%[87.6 µM]

How did c1cc(-c2cc3c(ccn3Cc3ccncc3)c(N3CCOCC3)n2)c2cn[nH]c2c1 do in these assays?
IP6K1 inh: 9; HEK293 viab: -23%[87.6 µM]; KDM5B inhibitor: 20µM*; SNCA expr inhib: -14%[87.6 µM]

What do the screens show for `O=C(Nc1ccc(F)c(F)c1)c1ccc(Cn2ccn3nc4c(c3c2=O)CCCC4)cc1`?
IP6K1 inh: -1; HEK293 viab: -22%; KDM5B inhibitor: 25µM*; SNCA expr inhib: -10%

What do the screens show for `CN1C[C@@H](NC(=O)c2ccccn2)C[C@H]1c1nc(-c2ccc3ccccc3c2)no1`?
IP6K1 inh: -13; HEK293 viab: -9%[87.6 µM]; KDM5B inhibitor: inconclusive; SNCA expr inhib: 83%[87.6 µM]

Source: PubChem BioAssay (National Center for Advancing Translational Sciences (NCATS))
